# The campaign covered roughly 68,000 compounds. About 2,700 (4%) showed an effect of 50% or more. The full list was thinned out, with strong results kept by preference.
# Tested on: Plasmodium berghei
# Assay: Screen against P. berghei liver stage (PbLuc), transformed with Luciferase, at 2uM
# Type: functional, HepG2
# Settings: tested at 2 uM
row,Structure (SMILES),INHIBITION [%]
1,COCCN1C[C@@H](C)[C@@]2(COCCN(C(=O)c3cccs3)C2)C1,-3.19
2,O=C(Nc1ccc(F)cc1)N1CCN(Cc2noc(C3CC3)n2)CC1,24.65
3,Cc1ccc(-c2cnn(CC(=O)NC(C)C)c2)cc1,72.31
4,Cn1cc(CN2CCC3(CC2)CN(c2cccnc2)C(=O)CO3)cn1,-56.25
5,O=C(NCc1ccc(Cl)s1)c1cc(CN2CCCC(O)C2)on1 (stereo not given),4.38
6,COc1ccc(NC(=O)C2CCCO2)cc1OCc1cccnc1 (stereo not given),61
7,O=C(NC1CC1)c1cc(NC(=O)N2CCCC2)ccc1Cl,31.51
8,O=C(NC1CC1)c1nc(Cn2c(C(F)F)nc3ccccc32)no1,29.87
9,Cc1c(CN2CC[C@@H](N3CCC(O)CC3)[C@H](O)C2)[nH]c2ccc(Cl)cc12,-31.36
10,CC(C)(N)c1cn(C2CCN(C(=O)CCC3CCCCC3)CC2)nn1,20.08
11,CCC1CCCCN1C(=O)c1ccnc(N(C)C)c1 (stereo not given),16.84
12,Nc1nnc(CCNc2ncnc3c2CCN(C(=O)C2CC2)C3)s1,11.9
13,CC(NC(=O)c1cc(-c2cccc(Cl)c2)no1)C(=O)N(C)C (stereo not given),50.59
14,O=C(NCCN1CCOCC1)c1cnc(Cc2ccc(F)cc2)s1,-42.16
15,CC(C)n1[nH]c(=O)c2c1NC(=O)CSC2c1cccc(OCC(N)=O)c1 (stereo not given),9.29
16,CC1N(CC2CC2)C(=O)COC12CCN(C(=O)c1cccs1)CC2 (stereo not given),32.04
17,Cc1ccc(NC(=O)CN2CCOCC2)c(F)c1,-1.29
18,Cc1cc(N2CCC3(CCC(=O)N(CCO)C3)CC2)nc(N(C)C)n1,19.59
19,O=C(COCC1CC1)N1CCCC(n2ccnc2)C1 (stereo not given),67.53
20,COc1cccn(Cc2nnc(-c3cccc(F)c3)o2)c1=O,25.02
21,COC[C@@H]1CCC[C@@]12CN(Cc1ccco1)CCO2,18.4
22,COCCN1C[C@@H]2CC[C@H]1CN(CC(=O)Nc1ccn(C)n1)C2,5.28
23,c1cncc(OCC2CN(Cc3ccsc3)Cc3nccn3C2)c1 (stereo not given),45.82
24,O=C(CC1CC1)N1CCC2(CC1)C(=O)NCCN2Cc1ccccc1,52.36

row,Structure (SMILES),INHIBITION [%]
1,CNC(=O)COc1ccccc1CNCc1c(C)noc1C,57.75
2,Cc1cc(C)n(-c2nc(C(=O)NCCN3CCC(C)CC3)cs2)n1,-39.93
3,CC(C)(C)NC(=O)CNc1ncc(Br)cn1,-20.72
4,c1csc(CN2Cc3nccn3CC(Cn3cncn3)C2)n1 (stereo not given),-43.55
5,CN(C)C(=O)c1cccnc1SCc1ccccc1Cl,17.31
6,Cc1noc([C@H]2C[C@H]3OCC[C@H]3N(S(C)(=O)=O)C2)n1,25.58
7,COc1cc(C)ccc1S(=O)(=O)N1CC[C@](C)(O)[C@H](C)C1,-11.41
8,CS(=O)(=O)c1cn[nH]c1C1CCCCN1C(=O)c1cnccn1 (stereo not given),17.39
9,CC(C)c1nccc(C2CC(=O)Nc3n[nH]c(C4CCC4)c32)n1 (stereo not given),53.33
10,Cc1ccc(F)cc1NC(=O)NCC(C)N1CCOCC1 (stereo not given),-0.54
11,CCCn1nc2c(cc1=O)CN(Cc1c(C)noc1C)CC2,44.37
12,Cc1nc(SC2CCN(c3sccc3C#N)C2=O)oc1C (stereo not given),32.26
13,Cc1ccc(C(=O)N2CCc3ncc(Cn4cccn4)n3CC2)cn1,16.43
14,Cc1oc(-c2nc(C#N)c(NC(C)C)o2)cc1S(=O)(=O)N1CCCCC1,28.39
15,Cc1noc(C)c1CCC(=O)NC(C)c1nnc2n1CCC2 (stereo not given),20.31
16,CN1C(=O)CCCC12CCCN(C(=O)c1cc(F)cc(F)c1)C2 (stereo not given),12.83
17,Cc1noc([C@H]2C[C@H]3OCC[C@H]3N(Cc3cccs3)C2)n1,-27.21
18,Cc1ccsc1-c1nccn1CCN1CCCCC1CO (stereo not given),-12.08
19,N#Cc1ccccc1CNC(C(=O)N1CCOCC1)c1ccccc1 (stereo not given),-13.11
20,CC1(C(N)=O)CCCN(c2cnccn2)C1 (stereo not given),-4.8
21,CCC[C@@H]1CN(C(=O)Cc2sc(C)nc2C)C[C@H]1C(=O)O,53.55
22,CC(=O)N[C@@H]1CN(C(=O)c2cc(C)oc2C)C[C@H]1c1ccc(C)o1,-29.82
23,O=C(NCCn1ccnc1)N1CCN(Cc2cccnc2)CC1,58.96
24,NC(=O)C1CN(C(=O)C2(c3ccc(F)cc3F)CCCC2)CCO1 (stereo not given),56.49

row,Structure (SMILES),INHIBITION [%]
1,CN1CCCN(C(=O)NCc2ccccc2Cn2cncn2)CC1,28.62
2,O=C(CCOc1cccc(F)c1)N1CCCC1Cn1cccn1 (stereo not given),8.37
3,CC1(C)CC(n2cc3nc(N4CCCC4)[nH]cc-3c2=O)CC(C)(C)N1,6.2
4,COCCN1C[C@H]2[C@@H](C1)N(C(=O)CCc1ccccc1)CC[C@H]2OC,25.02
5,CN(CC(O)C1CC1)C(=O)Nc1ccc(F)c(-n2cccc2)c1 (stereo not given),42.76
6,Cc1nc(CN2CCC(N3CCN(C)C3=O)CC2)no1,40.17
7,CCOCC(=O)N1C[C@H]2CC[C@@H](C1)N(Cc1ccccn1)C2=O,37.77
8,Cc1c(Cl)cc(C(=O)N(CCO)Cc2nccn2C)cc1Cl,55.84
9,CN(C)c1ccc(NC(=O)NCc2ccc(Cl)s2)cn1,17.62
10,COC[C@@H]1CCC[C@]12CN(CCc1ccccc1)CCO2,-20.67
11,COC(C)C(=O)NS(=O)(=O)c1cccc2cc(C)cnc12 (stereo not given),73.31
12,COc1ccc(Cl)cc1C(=O)N1C[C@H](C(C)C)[C@@H](N)C1,5.88
13,Cc1ccc(CN2C(=O)CCC23CCC(NC2CCOC2)CC3)cc1 (stereo not given),29.85
14,COCC(=O)N1C[C@H]2CCCC(OCc3cccnc3)[C@H]2C1 (stereo not given in full),-34.83
15,CCn1c(Nc2ccccc2OC)nc2c(C)nn(C)c2c1=O,-18.88
16,O=C(NC1CCCN(c2ccccc2Cl)C1)c1ccc(=O)[nH]n1 (stereo not given),42.88
17,O=C1NC2(CCN(CC3CC3)CC2)CC1c1ccccc1 (stereo not given),11.18
18,O=C1N(Cc2ccccc2)C[C@H]2CN(Cc3ccccc3Cl)CCN12,64.44
19,Cc1nc(CN(C)C2CCCN(c3cccnn3)C2)oc1C (stereo not given),-6.71
20,CCCC(=O)Nc1ccc2c(c1)C1(CCOCC1)CN2CCOC,39.44
21,CS(=O)(=O)N1CCC(NC(=O)COc2ccc(Cl)c(Cl)c2)CC1,-34.45
22,CC(C)Cc1cc(NC(=O)c2n[nH]c3ccccc23)n(C)n1,64.16

# — ChEMBL document CHEMBL4513216, “Probing the Open Global Health Chemical Diversity Library for Multistage-Active Starting Points for Next-Generation Antimalarials” (ACS Infect Dis, 2020)
